Columns and labels:
Experiment in all cases: PBM binding z-score (relative to random genomic background probes); higher = stronger binding; sequences stand for … in GC…GCGATTGACAGCGTAGAATGAAGG
[1] = test system: RARb homodimer (NR concentration 270 nM)
Summary of the method: (§1)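 Custom Agilent 4×180K protein-binding microarrays carried double-stranded probes. Their 34-nt variable regions held direct-repeat seeds, single-nucleotide variants, half-site ablations and random human genomic background sequences. Arrays were incubated 1 h with ligand-free nuclear receptor dimers in PBS pH 7.4, 2% milk, 0.02% Triton X-100, 1 mM DTT, 0.2 mg/mL BSA and 0.4 mg/ml salmon testes DNA. Antibodies against each partner (one per run) detected binding, and scanned fluorescence was regression-normalized. Binding z-scores use random background probes as reference.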

[2] = test system: RARg:RXRa (NR concentration 270 nM, RXRa partner concentration 90 nM)
Summary of the method: as §1

[3] = test system: RARg homodimer (NR concentration 270 nM)
Summary of the method: as §1

[4] = test system: RXRa DBDmut IVT, anti-RXR (DBD mutation: RXRa K156A/R161A, NR concentration 90 nM)
Summary of the method: as §1

[5] = test system: RXRa homodimer (NR concentration 180 nM)
Summary of the method: as §1

[6] = test system: THRa:RXRa (NR concentration 90 nM, RXRa partner concentration 90 nM)
Summary of the method: as §1

[7] = test system: THRa homodimer (NR concentration 90 nM)
Summary of the method: as §1

[8] = test system: VDR homodimer (NR concentration 270 nM)
Summary of the method: as §1

Sequence	PBM binding z-score [1]	PBM binding z-score [2]	PBM binding z-score [3]	PBM binding z-score [4]	PBM binding z-score [5]	PBM binding z-score [6]	PBM binding z-score [7]	PBM binding z-score [8]
ACTATTAGTTGAGACGAGGGCAACCGGTAGGTTG	1.42	0.949	0.676	0.457	0.675	2.69	0.339	1.07
GCTCAGAGGACAAGGTCAGAGCTTTGTCCGTAGA	3.68	3.51	4.41	1.18	2.64	3.08	1.34	0.78
TTACCAAGGTGAAAGGTCGTAGATGCACGCCTTG	2.48	4.5	2.1	-0.0824	6.49	3.42	0.581	0.0396
ACCATTAGTTGACTTAGGGCAACCGATACGACGC	1.34	0.733	0.851	0.744	0.478	1.61	0.915	0.163
ACTAGCAGGCCAAGGGTCACTCACGATTAGTCCG	3.79	3.91	2.97	0.459	3.93	2.56	0.409	1.07
CAAACTAGGTCAACGTCAAAGTCGGTTTGTGCCA	3.56	4.05	4.97	1.68	2.9	3	1.02	1.07
CCTTCCGGGTCACTCCAGGTTATAGCATCGGAGT	3.42	4.34	3.95	1.2	4.33	5.19	2.37	1.77
CATACTGGGCCACGAAAGGTCATTGATTCAGTGA	4.71	4.59	4.63	0.963	4.9	3.87	1.47	2.45
CCTCACGGGTCACTGACAGGTTATAGCATTTGGA	3.33	5.64	4.5	1.81	4.65	2.77	0.669	1.02
ATCTCTAGGTAAAAGTTCAGCGAATCCCGAGGAT	2.76	2.88	3.02	0.792	2.62	1.58	0.0924	1.07
CCGAGTAGGTTACGGGGCATTCAGGCAACGGTGA	1.11	1.02	1.07	-0.416	1.16	0.851	-0.136	0.121
TCATATAAGTAAAGGTGAAAGTCGAACGATATGA	1.41	1.5	1.25	0.638	2.04	1.18	-0.569	-0.0399
CGTCCAAGGTCAAGGTCAGTGGAAGAGACTCGAA	5.13	6.64	7.58	3.79	6.05	4.21	3.67	3.15
CATACAGGGCCAGCTAGGCCAGAGTAGGGACGGC	-0.0405	0.0438	0.566	-1.28	-0.173	-0.0247	-0.492	-0.491
ATATGTAGGATAAGGGTCATTCAGGTTGGTTCGC	3.69	3.9	3.42	2.09	4.8	3.25	1.38	4.54
TGTCATAGTTCAAAGGTAACGTAAGTATCCACAC	2.51	4.15	3.54	2.09	5.18	2.6	0.118	1.23
TAACCAAGGTGAAGGTCGTTGATCCCTCTGTAGA	1.83	1.4	1.38	0.174	1.87	2.32	0.878	0.809
AATACAGGGTCACTAGGCCAGTGTAGGTACGAAT	3.48	5.29	5.09	2.82	6.04	3.4	1.26	2.89
ACTCTGAGGACAAAGGTCAGAGCTACGCCAGTGA	4.42	6.21	5.31	2.07	5.18	4.44	2.66	1.19
TCTTTTAGATCAGCAGGTTAAGAAAGCTGGCCAA	0.0082	0.209	0.197	1.02	0.581	0.357	-0.515	0.00166
ACAGACAGATGAGTGAAGGTAACTCAGCTGGACG	-0.259	0.311	0.543	-0.223	0.367	0.16	-0.331	-0.0316
ATACCAAGGTGATCCTGAGGTCGTTGATACTAAC	1.82	2.54	0.948	0.968	2.08	3.67	2.52	2.87
TTACCAAGGTGAAGGTCGATGATCCCTCTGTAGA	1.64	1.22	1.39	-0.217	1.4	2.05	0.572	0.0587
CCTAGCAGGCCAATCTGGGTCACTCATGGCTTGA	2.19	0.859	1.37	0.157	0.53	3.19	0.363	0.00452
TTACCACGGTGAGCTGAGGTCGTTGATCCAACTC	0.63	0.212	-0.116	-0.00262	0.759	3.24	1.31	1.64
CAAACTAGGTCACAGATGTCAAAGTCCGTGCGTA	3.51	4.42	4.89	2.36	3.86	3.36	1.68	1.91
TCATACAGGTAATACAGGTGAAAGTCGGCATCTA	0.84	0.731	0.586	1.65	1.23	1.18	0.583	0.391
CCTTACGGGTCAAGATTATAGCACGGGTGGTACG	2.79	4.4	4.24	0.558	5.02	2.02	0.000143	0.658
TCTAGCAGGCCAGAGGGTCACTCGAGAGGTACGG	2.65	2.47	2.33	0.0685	2.58	1.37	-0.427	0.163

From the supplement of paper PMC6555819
